Results filed as inconclusive are left out. Activity calls are given as the source filed them. Unless noted, calls come from the whole dose curve.
Columns and labels:
[1] = Nuclear factor erythroid 2-related factor 2/antioxidant responsive element (Nrf2/ARE) small molecule agonists: qHTS cell viability counter screen in human keratinocytes (AID 1919968; active = well fitted curve in the direction sought with a large enough effect in the repeat runs; an effect the other way counts as inactive or inconclusive; note: nearly all actives have a fitted effect of over 55% in size)
In short: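 KeratinoSens cells (HaCaT keratinocytes stably carrying an ARE-luciferase reporter) were seeded at 1,500 cells/well and rested 5 h at 37 C/5% CO2. They were then exposed to compounds in DMSO for 23 h. Viability was read by CellTiter-Fluor fluorescence after 1 h.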

[2] = Nuclear factor erythroid 2-related factor 2/antioxidant responsive element (Nrf2/ARE) small molecule agonists: luciferase reporter gene qHTS assay in human keratinocytes (AID 1919969); note: nearly all actives have a fitted effect of over 35% in size; note: potency is the fitted concentration of half-maximal effect
[3] = biological target: Gonadotropin-releasing hormone receptor (Homo sapiens) (UniProt P30968); assay: Human gonadotropin-releasing hormone receptor (GnRHR) small molecule agonists, calcium flux assay in GnRHR-HEK293 cells (AID 1920063); note: nearly all actives have a fitted effect of over 35% in size
In short: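 HEK293 cells stably expressing human GnRHR were plated 18 h at 37 °C, loaded with calcium dye 1 h at 37 °C, then given compound in agonist mode; fluorescence (Ex/Em 480/540) read kinetically for 3 min at 1 s intervals.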

[4] = biological target: KiSS-1 receptor (Homo sapiens) (UniProt Q969F8); assay: Human kisspeptin (KISS1R) small molecule agonists, calcium flux assay in KISS1R-HEK293 cells (AID 1920064; active = well fitted curve in the direction sought with a large enough effect in the repeat runs; an effect the other way counts as inactive or inconclusive)
In short: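 HEK293 cells stably expressing human KISS1R were plated 18 h at 37 °C, loaded with calcium dye for 1 h at 37 °C, then given compound by pin tool. Fluorescence (Ex/Em 480/540) was read kinetically for 3 min.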

[5] = G protein-coupled receptor (GPCR) small molecule agonists, calcium flux assay: HEK293 wild type cell line counter screen (AID 1920065)
In short: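 Cells were plated and cultured 18 h at 37 C/5% CO2, then loaded with calcium dye for 1 h at 37 C. Compounds in DMSO were pin-transferred in agonist mode, and fluorescence (Ex/Em 480/540) was read kinetically for 3 min at 1 s intervals.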

[6] = p53 small molecule agonists, cell-based qHTS assay with human liver microsomes (AID 1963577)
In short: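 Fluorescence of the beta-lactamase reporter in p53RE-bla cells, detected with LiveBLAzer substrate (2 h, room temperature, dark), served as the read-out after 16 h compound exposure at 37 C with human liver microsomes and NADPH, each 0.5 mg/mL final.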

[7] = p53 small molecule agonists, cell-based qHTS assay with rat liver microsomes (AID 1963578)
In short: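 Cells carrying a p53 response element–beta-lactamase reporter were plated and rested 5 h, then dosed with compound in DMSO plus rat liver microsomes and NADPH, each at 0.5 mg/mL final. After 16 h at 37 C, LiveBLAzer substrate was added for 2 h.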

[8] = p53 small molecule agonists, cell-based qHTS assay with human liver microsomes: qHTS cell viability counter screen (AID 1963579); note: nearly all actives have a fitted effect of over 45% in size
In short: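 Cytotoxicity counter screen: p53RE-bla, 4,000 cells/well; 5 h settle, 37 C/5% CO2; cpd + HLM 0.5 mg/mL + NADPH 0.5 mg/mL (final); 16 h, 37 C; CellTiter-Glo, 30 min RT, luminescence.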

[9] = p53 small molecule agonists, cell-based qHTS assay with rat liver microsomes: qHTS cell viability counter screen (AID 1963580); note: nearly all actives have a fitted effect of over 45% in size
In short: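 Viability is assessed in parallel with the p53 reporter read: HCT-116 p53RE-bla cells receive compounds plus rat microsomes and NADPH (0.5 mg/mL final apiece), incubate 16 h at 37 C, and then CellTiter-Glo luminescence is recorded.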

[10] = p53 small molecule agonists, cell-based qHTS assay: qHTS cell viability counter screen (AID 1963581); note: nearly all actives have a fitted effect of over 45% in size
In short: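 p53RE-bla HCT-116 cells were exposed to compounds for 16 h at 37 C; after the beta-lactamase FRET read in the same wells, CellTiter-Glo was added and luminescence (intracellular ATP) read after 30 min at room temperature.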

[11] = p53 small molecule agonists, cell-based qHTS assay (AID 1963582; active = well fitted activation curve with a large enough effect in the signal ratio in the repeat runs, not every such curve was filed as active; the % refers to the signal ratio)
In short: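 p53RE-bla beta-lactamase reporter cells rested 5 h at 37 C/5% CO2, then received compounds in DMSO by pin transfer and were incubated 16 h at 37 C. LiveBLAzer B/G FRET substrate was loaded for 2 h at room temperature before fluorescence reading.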

[12] = biological target: 5-hydroxytryptamine receptor 2A (Homo sapiens) (UniProt P28223); assay: 5-hydroxytryptamine receptor 2A (HTR2A) small molecule antagonists, cell-based qHTS assay (AID 1963586); note: nearly all actives have a fitted effect of over 45% in size
In short: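 Antagonist-mode intracellular calcium assay: DOI (4 nM) added after 5 min compound pre-incubation at room temperature to dye-loaded HTR2A-CHO cells. Fluorescence followed for 3 min, sampled every second.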

[13] = biological target: 5-hydroxytryptamine receptor 2A (Homo sapiens) (UniProt P28223); assay: 5-hydroxytryptamine receptor 2A (HTR2A) small molecule agonists, cell-based qHTS assay (AID 1963587); note: nearly all actives have a fitted effect of over 30% in size
In short: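 CHO cells stably expressing human HTR2A, plated 18 h, loaded with calcium dye 1 h at 37 C. Agonist mode: compounds added and intracellular calcium fluorescence recorded kinetically for 2 min at 1 sec intervals.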

[14] = biological target: Muscarinic acetylcholine receptor M1 (Homo sapiens) (UniProt P11229); assay: Cholinergic receptor muscarinic 1 (CHRM1) small molecule antagonists, cell-based qHTS assay (AID 1963588); note: nearly all actives have a fitted effect of over 40% in size; note: potency is the fitted concentration of half-maximal effect
In short: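 CHRM1-CHO calcium-flux assay, antagonist mode. Cells were seeded 18 h, dye-loaded 1 h at 37 C and given compound for 5 min at RT, then acetylcholine was added at 50nM. FDSS fluorescence was read 3 min; 15 concentrations, three runs.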

[15] = biological target: Muscarinic acetylcholine receptor M1 (Homo sapiens) (UniProt P11229); assay: Cholinergic receptor muscarinic 1 (CHRM1) small molecule agonists, cell-based qHTS assay (AID 1963589); note: nearly all actives have a fitted effect of over 35% in size
In short: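 CHO cells stably expressing human CHRM1, seeded 18 h at 37 C/5% CO2, dye-loaded 1 h at 37 C, then given compound in agonist mode; intracellular calcium fluorescence read kinetically at 1 s intervals. Fifteen concentrations, three independent runs.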

[16] = cAMP Responsive Elements (CRE) small molecule agonists, cell-based qHTS assay (AID 1963590)
In short: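 CRE-bla HEK 293T cells in DMEM with 10% dialyzed FBS, NEAA, pyruvate and 25 mM HEPES were plated 18 h at 37 C/5% CO2, then exposed to compounds in DMSO for 3 h before LiveBLAzer B/G FRET substrate addition.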

[17] = cAMP Responsive Elements (CRE) small molecule antagonists, cell-based qHTS assay (AID 1963591; active = well fitted inhibition curve with a large enough effect in the signal ratio in the repeat runs, not every such curve was filed as active; the % refers to the signal ratio)
In short: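 CRE-bla HEK293T cells were plated 18 h at 37 °C/5% CO2, pinned with compound in DMSO, then stimulated with NKH477 at 0.25 uM final for 3 h. LiveBLAzer B/G FRET substrate was added and plates incubated 2 h at room temperature.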

[18] = biological target: Beta-2 adrenergic receptor (Homo sapiens) (UniProt P07550); assay: Adrenergic beta2 receptor (ADRB2) small molecule antagonists, cell-based qHTS assay (AID 1963592); note: series mostly up to about 92 µM; nearly all actives have a fitted effect of over 50% in size
In short: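 Cells (CHO, stable ADRB2 overexpression) incubated 18-20hr at 37C; compounds added from DMSO; agonist mix (1nM isoproterenol, 100uM IBMX, 25uM Ro-20-1724) added; 0.5hr RT; d2-cAMP and anti-cAMP-cryptate added; 1hr RT; 665/615 nm read.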

[19] = biological target: D(2) dopamine receptor (Homo sapiens) (UniProt P14416); assay: Dopamine D2 receptor (DRD2) small molecule agonists, cell-based qHTS assay (AID 1963594); note: nearly all actives have a fitted effect of over 35% in size
In short: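 HEK293 cells stably expressing human DRD2, pre-treated with PDE inhibitor Ro20-1724 (0.1 mM final) and compound 10 min at room temperature, then stimulated with NKH477 (200nM […]) for 30 min. cAMP read by HTRF (665/620 nm).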

[20] = biological target: D(2) dopamine receptor (Homo sapiens) (UniProt P14416); assay: Dopamine D2 receptor (DRD2) small molecule antagonists, cell-based qHTS assay (AID 1963595; active = well fitted inhibition curve with a large enough effect in the signal ratio in the repeat runs, with a control signal flat; the % refers to the signal ratio)
In short: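 HEK293 cells stably expressing DRD2, preincubated with 0.1 mM Ro20-1724 and compounds 10 min, were stimulated with 200 nM NKH477 plus 12 nM quinpirole for 30 min at room temperature; cAMP measured by HTRF (665/620 nm).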

Measured: Potency

Sequence of D(2) dopamine receptor (Homo sapiens) (P14416 whole entry, looked up): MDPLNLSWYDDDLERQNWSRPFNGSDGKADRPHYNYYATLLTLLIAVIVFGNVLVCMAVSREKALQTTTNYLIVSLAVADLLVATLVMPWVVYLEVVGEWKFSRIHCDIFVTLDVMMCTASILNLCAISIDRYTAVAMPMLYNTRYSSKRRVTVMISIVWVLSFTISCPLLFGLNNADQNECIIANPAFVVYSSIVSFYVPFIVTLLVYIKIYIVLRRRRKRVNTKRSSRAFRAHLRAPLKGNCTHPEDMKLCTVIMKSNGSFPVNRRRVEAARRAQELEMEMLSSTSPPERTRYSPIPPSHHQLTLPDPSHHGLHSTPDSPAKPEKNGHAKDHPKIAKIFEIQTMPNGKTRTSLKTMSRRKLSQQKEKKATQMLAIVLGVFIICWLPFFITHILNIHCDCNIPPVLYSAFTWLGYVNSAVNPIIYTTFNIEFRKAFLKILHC
Sequence of Beta-2 adrenergic receptor (Homo sapiens) (P07550 whole entry, looked up): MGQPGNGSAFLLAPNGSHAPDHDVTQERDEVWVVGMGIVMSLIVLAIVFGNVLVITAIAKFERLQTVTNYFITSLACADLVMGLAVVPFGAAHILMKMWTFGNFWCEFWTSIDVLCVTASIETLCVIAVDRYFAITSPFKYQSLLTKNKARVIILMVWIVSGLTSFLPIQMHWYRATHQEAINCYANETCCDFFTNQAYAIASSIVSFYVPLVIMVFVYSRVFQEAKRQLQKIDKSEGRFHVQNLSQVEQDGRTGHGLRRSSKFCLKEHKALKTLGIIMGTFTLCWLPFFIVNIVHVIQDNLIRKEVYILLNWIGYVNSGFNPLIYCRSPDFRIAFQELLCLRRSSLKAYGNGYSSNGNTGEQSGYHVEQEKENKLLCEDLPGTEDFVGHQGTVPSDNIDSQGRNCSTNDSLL
Sequence of KiSS-1 receptor (Homo sapiens) (Q969F8 whole entry, looked up): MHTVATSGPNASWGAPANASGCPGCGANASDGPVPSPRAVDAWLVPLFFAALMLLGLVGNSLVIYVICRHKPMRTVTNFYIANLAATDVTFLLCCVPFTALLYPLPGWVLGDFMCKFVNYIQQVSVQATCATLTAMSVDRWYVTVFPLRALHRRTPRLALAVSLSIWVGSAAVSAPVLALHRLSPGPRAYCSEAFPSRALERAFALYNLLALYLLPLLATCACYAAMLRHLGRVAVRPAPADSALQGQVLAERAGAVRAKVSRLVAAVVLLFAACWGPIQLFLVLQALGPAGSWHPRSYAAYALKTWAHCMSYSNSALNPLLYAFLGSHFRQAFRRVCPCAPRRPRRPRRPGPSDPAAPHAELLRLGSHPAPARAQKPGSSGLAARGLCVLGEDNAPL
Sequence of Gonadotropin-releasing hormone receptor (Homo sapiens) (P30968 whole entry, looked up): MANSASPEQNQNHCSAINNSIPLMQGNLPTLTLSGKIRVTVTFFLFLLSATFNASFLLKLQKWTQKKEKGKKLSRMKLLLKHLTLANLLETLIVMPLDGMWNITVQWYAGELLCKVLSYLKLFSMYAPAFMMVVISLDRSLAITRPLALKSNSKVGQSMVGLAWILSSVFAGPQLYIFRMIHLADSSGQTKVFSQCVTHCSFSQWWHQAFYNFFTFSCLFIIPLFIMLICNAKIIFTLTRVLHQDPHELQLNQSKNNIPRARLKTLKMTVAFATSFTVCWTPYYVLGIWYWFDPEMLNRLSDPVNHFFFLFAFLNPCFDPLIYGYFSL
Sequence of 5-hydroxytryptamine receptor 2A (Homo sapiens) (P28223 whole entry, looked up): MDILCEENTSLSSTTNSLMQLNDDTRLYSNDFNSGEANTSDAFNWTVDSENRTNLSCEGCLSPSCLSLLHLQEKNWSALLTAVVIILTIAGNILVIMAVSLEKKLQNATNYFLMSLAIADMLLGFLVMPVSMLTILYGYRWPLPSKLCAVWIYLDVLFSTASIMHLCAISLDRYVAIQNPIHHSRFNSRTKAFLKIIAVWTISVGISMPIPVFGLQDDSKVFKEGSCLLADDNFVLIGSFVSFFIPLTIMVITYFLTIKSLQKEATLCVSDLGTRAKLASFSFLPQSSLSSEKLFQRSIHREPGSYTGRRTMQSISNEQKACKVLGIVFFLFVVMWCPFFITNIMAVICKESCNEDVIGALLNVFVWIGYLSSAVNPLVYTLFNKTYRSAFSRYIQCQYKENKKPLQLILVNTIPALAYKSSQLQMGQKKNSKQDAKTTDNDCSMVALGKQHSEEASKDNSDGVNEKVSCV
Sequence of Muscarinic acetylcholine receptor M1 (Homo sapiens) (P11229 whole entry, looked up): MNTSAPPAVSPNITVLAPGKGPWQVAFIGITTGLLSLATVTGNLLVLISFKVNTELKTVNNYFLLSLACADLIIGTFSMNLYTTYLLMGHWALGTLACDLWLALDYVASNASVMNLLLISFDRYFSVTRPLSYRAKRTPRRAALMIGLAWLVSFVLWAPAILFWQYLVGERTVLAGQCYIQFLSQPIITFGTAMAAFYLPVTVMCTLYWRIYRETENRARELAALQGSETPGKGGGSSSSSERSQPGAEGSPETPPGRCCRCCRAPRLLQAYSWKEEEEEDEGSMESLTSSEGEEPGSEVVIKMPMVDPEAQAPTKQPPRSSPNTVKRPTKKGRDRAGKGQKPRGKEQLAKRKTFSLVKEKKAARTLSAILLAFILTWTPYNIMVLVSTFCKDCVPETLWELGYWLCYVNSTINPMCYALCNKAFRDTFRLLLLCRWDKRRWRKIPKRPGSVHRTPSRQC

CCN(CC)CCN
inactive: all assays above

SCCSCCS
inactive: all assays above

Cc1ccccc1C
active: [14] 0.0015 µM
inactive: all other assays above

Cc1nc(C)c(C)nc1C
inactive: all assays above

CCCCOC(=O)CCCCCCCC(=O)OCCCC
inactive: all assays above

CC1CC(OC(=O)c2ccccc2O)CC(C)(C)C1 (stereo unspecified)
active: [2] 61.1 µM
inactive: all other assays above

C=CCS(=O)(=O)O
inactive: all assays above

C[N+]1([O-])CCOCC1
inactive: all assays above

CC(=O)N1C[C@H](O)C[C@H]1C(=O)O
not listed: [19]
inactive: all other assays above

CCCCCCCCS(=O)(=O)Cl
inactive: all assays above

COC(=O)c1ccccc1C
not listed: [19]
inactive: all other assays above

CC(C)OCCO
not listed: [19]
inactive: all other assays above

O=c1[nH]cnc2c1ncn2[C@@H]1O[C@H](CO)[C@@H](O)[C@H]1O
inactive: all assays above

OCC1CCC(CO)CC1 (stereo unspecified)
not listed: [19]
inactive: all other assays above

From PubChem BioAssay (Tox21)
